Results on 40 compounds are retold here after PubChem BioAssay (Tox21).

Records with an inconclusive call do not appear. Active and inactive are the calls of the source. Calls follow the shape of the dose curve; as a rule, active = well fitted inhibition curve with a large enough effect in the repeat runs; inconclusive = weak or mixed curves; inactive = no such curve, though single readings can be large or run the other way.
% is scaled to controls: 0 for no effect and ±100 for the full control effect; potency is read from the fitted curve at half-maximal effect.

Chain of Cytochrome P450 3A4 (Homo sapiens) (P08684 whole entry, looked up): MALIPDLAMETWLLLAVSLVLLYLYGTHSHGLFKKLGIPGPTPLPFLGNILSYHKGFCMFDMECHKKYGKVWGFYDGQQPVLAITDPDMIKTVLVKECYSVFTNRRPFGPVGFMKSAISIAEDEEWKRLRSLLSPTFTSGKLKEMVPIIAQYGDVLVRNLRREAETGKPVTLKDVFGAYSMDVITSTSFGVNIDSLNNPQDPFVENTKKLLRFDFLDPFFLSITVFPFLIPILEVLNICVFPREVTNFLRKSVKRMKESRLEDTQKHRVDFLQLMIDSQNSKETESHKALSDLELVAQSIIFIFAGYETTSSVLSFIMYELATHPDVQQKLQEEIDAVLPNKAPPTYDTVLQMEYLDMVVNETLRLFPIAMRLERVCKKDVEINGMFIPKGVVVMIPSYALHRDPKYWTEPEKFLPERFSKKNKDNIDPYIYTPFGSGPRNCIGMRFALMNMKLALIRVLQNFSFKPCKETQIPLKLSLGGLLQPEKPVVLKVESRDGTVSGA

The test deals with Cytochrome P450 3A4 (Homo sapiens) (UniProt P08684). The test is described as follows: Cytochrome P450 Family 3 Subfamily A Member 4 (CYP3A4) small molecule antagonists: luciferase reporter qHTS assay (AID 1671201). Also: nearly all actives have a fitted effect of over 50% in size. The note with it: P450-Glo CYP3A4 enzyme, luciferin luminescence, 1 h; series mostly up to 115 µM; activity change, negative = inhibition: at the top concentration. The text has this:
National Center for Advancing Translational Sciences [NCATS]
U.S. Environmental Protection Agency [EPA]
National Institutes of Environmental Health Sciences [NIEHS]
National Toxicology Program [NTP]
U.S. Food and Drug Administration [FDA]
Cytochrome P450 (CYP) enzymes are membrane-bound hemeproteins that play a key role in metabolism of drugs and xenobiotics. Evaluation of the effect of chemicals on CYP isozymes is useful to minimize the adverse drug reactions and toxicities in drug development process. Tox21 chemicals were tested for their effect on CYP enzyme activities by using P450-Glo (TM) screening systems (Promega Corporation, Madison, WI). These systems provide a luminescent method containing proluciferin substrates and are converted to luciferin products by CYP isozymes. The luciferin products formed are detected with a luciferin detection reagent, and the amount of light produced is proportional to CYP activity. P450-Glo (TM) CYP3A4 screening system (Catalog. No. V9910) was used to detect the compounds that interfere in CYP3A4 activity. The positive control compound used for CYP3A4 assay is ketoconazole (Sigma-Aldrich, St. Louis, MO).
Tox21 Assay Protocol Summary:
Two ul of enzyme-substrate mix was dispensed into medium binding white/solid 1536-well plates (Greiner Bio-One North America Inc., Monroe, NC) using a BioRaptr Flying Reagent Dispenser (FRD, Beckman Coulter, Brea, CA). Compounds dissolved in DMSO and positive control (ketoconazole) were transferred to the assay plates at 23 nl using a Pintool station (Wako, San Diego, CA). The assay plates were incubated at room temperature for 10 min. Then 2 ul of NADPH regeneration solution was added to each well of the assay plates using an FRD and incubated at room temperature for 1 h. The reaction was stopped by adding 4 ul of detection reagent using an FRD and after 20 min incubation at room temperature the luminescence signal was measured using a ViewLux plate reader (Perkin Elmer, Shelton, CT). Data were expressed as relative luminescence units.
(In a reporter assay the amount or activity of a reporter protein is the signal.)
For `NC(=O)N1C(=O)C(C(=O)c2cc(Cl)cs2)c2cc(F)c(Cl)cc21` (stereo not given), the Potency is 5.03 µM (active).

Take `COC(=O)c1cc(Cl)ccc1OC`: the “activity change, negative = inhibition” value is 15.3% [at 52.9 µM] (inactive). For the compound `CN(C)C(=O)C1(N2CCCCC2)CCN(CC[C@@]2(c3ccc(Cl)c(Cl)c3)CN(C(=O)c3ccccc3)CCO2)CC1`, the Potency was 0.744 µM (active). For `Clc1ccc2n[nH]nc2c1`, the “activity change, negative = inhibition” value was 2.07% (inactive).

On to `CCCCCCCCCCC=O`, for which the “activity change, negative = inhibition” value was -0.0316% (inactive). On to `Cc1ccc(O)c2ncccc12`, for which the “activity change, negative = inhibition” value was -21.9% [at 52.9 µM] (inactive). In the case of `NNC(=O)c1cccc(C(=O)NN)c1`, the Potency was 3.99 µM (active). In the case of `C[n+]1ccn(Cc2ccccc2)c1`, the “activity change, negative = inhibition” value is 5.99% (inactive). Turning to `CCCN(CCC)c1c([N+](=O)[O-])cc(C(F)(F)F)c(N)c1[N+](=O)[O-]`, the Potency was 12.6 µM (active). `Oc1ccc(C2(c3ccc(O)cc3)CC3CC2C2CCCC32)cc1` (stereo not given): the Potency was 38.4 µM (active).

Take `Cc1cc(C2CCCCC2)n(O)c(=O)c1`: the “activity change, negative = inhibition” value is -5.47% [at 52.9 µM] (inactive). In the case of `Cc1cccc(S(=O)(=O)O)c1C`, the “activity change, negative = inhibition” value was 20.7% (inactive). For the compound `CCCCCCCCNC(C)C(O)c1ccc(SC(C)C)cc1` (stereo not given), the “activity change, negative = inhibition” value was -2.05% [at 52.9 µM] (inactive). For `Nc1ccc2cc(S(=O)(=O)O)cc(O)c2c1N=Nc1ccccc1C(F)(F)F`, the “activity change, negative = inhibition” value was -16.2% (inactive).

For `CCCC(c1cc(C(C)(C)C)c(O)cc1C)c1cc(C(C)(C)C)c(O)cc1C`, the Potency is 5.09 µM (active). For `OCCCCCCCCCCCCBr`, the “activity change, negative = inhibition” value is -2.72% (inactive). With `Oc1ccc(N=Nc2ccccc2)cc1`, the Potency was 20.3 µM (active).

Take `CCCCCCCCCOC(=O)c1ccc(O)cc1`: the Potency is 39.4 µM (active). Take `CCOC(=O)O[C@H](C)OC(=O)c1ccc2c(c1)cc(C(=O)NC1CCN(C(C)C)CC1)n2Cc1cc(-c2ccc(Cl)s2)on1`: the Potency was 5.91 µM (active). Turning to `CCCCCCCCCCCCCCCS(=O)(=O)Oc1ccccc1`, the “activity change, negative = inhibition” value was -21% [at 52.9 µM] (inactive).

For `O=C(O)c1cc(O)c2c(c1)C(=O)c1cccc(O)c1C2=O`, the “activity change, negative = inhibition” value is -2.84% (inactive). As for `CCCCCCCCCCCCc1ccc(O)cc1`, the Potency is 35.6 µM (active).

For `CCCC(C)c1ccccc1O` (stereo not given), the “activity change, negative = inhibition” value was -6.91% (inactive). For `Fc1ccc(C(c2ccc(F)cc2)N2CCN(C/C=C/c3ccccc3)CC2)cc1`, the “activity change, negative = inhibition” value is 35% [at 52.9 µM] (inactive). On to `CCCCC(CC)COC(=O)c1ccccc1C(=O)O` (stereo not given), for which the “activity change, negative = inhibition” value is -0.771% (inactive). Turning to `O=C1CCCCCN1SSN1CCCCCC1=O`, the “activity change, negative = inhibition” value was -26.2% (inactive). In the case of `CC1(C)CCC(C)(C)c2cc(C(=O)Nc3ccc(C(=O)O)cc3)ccc21`, the “activity change, negative = inhibition” value is -1.91% (inactive). Same read-out and setting: for `c1ccc(CSCc2ccccc2)cc1` the value was 53.3% (inactive); for `CCCCCCCCCCCCCCCC(=O)OC[C@H](O)[C@H]1OC(=O)C(O)=C1O`, -4.73% (inactive).

For `CC(C)(C)c1ccc(C(=O)O)cc1`, the “activity change, negative = inhibition” value is -2.89% (inactive). Turning to `OC1(c2ccc(Cl)c(C(F)(F)F)c2)CCN(CCCC(c2ccc(F)cc2)c2ccc(F)cc2)CC1`, the “activity change, negative = inhibition” value is 409% [at 52.9 µM] (inactive).

Regarding `NNc1nc(-c2ccc([N+](=O)[O-])cc2)cs1`, the Potency is 5.03 µM (active). In the case of `Cc1cccc2c1cc1ccc3cccc4ccc2c1c34`, the “activity change, negative = inhibition” value was 98.2% (inactive). `C=C(C)C(=O)OCC(O)COc1ccc(C(C)(C)c2ccc(OCC(O)COC(=O)C(=C)C)cc2)cc1` (stereo not given): the “activity change, negative = inhibition” value is -14.4% (inactive). Same read-out and setting: for `O=c1cccccc1O` the value was 1.97% (inactive); for `CC(=O)OCC(C)OC(C)=O` (stereo not given), 8.23% (inactive).

Take `O=C1c2ccccc2Cc2ccccc21`: the Potency was 22.6 µM (active).

As for `O=c1[nH]sc2ccccc12`, the Potency is 39.9 µM (active). In the case of `CC1=NC(C)OC1C` (stereo not given), the Potency was 63.3 µM (active). `O=C(Oc1ccccc1)c1ccccc1C(=O)Oc1ccccc1`: the “activity change, negative = inhibition” value was 48.4% (inactive).
